Sfp PPTase inh: Sfp phosphopantetheinyl transferase inhibition; 3.5% of 310,000 active; Potency, µM, for inactives: largest response in the series, negative = inhibition, hits mostly inhibitors; Biochemical Sfp PPTase activity, qHTS;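 also: the enzyme is Sfp with the accession as filed and its product quenches rhodamine fluorescence; 0% = enzyme reaction without inhibitor and -100% = no enzyme wells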
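Reaction rates are the 30-min fluorescence difference (ex 525, em 598 nm) in wells containing 15 nM Sfp, 5 uM rhodamine-CoA and 12.5 uM BHQ-2-YbbR at pH 7.6 with 10 mM MgCl2.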
L3MBTL1 block: inhibitors of human L3MBTL1 | Potency, µM (series often up to 57.1 µM), inactives show top-dose activity, negative = inhibition, actives largely listed as inhibitors | 0.66% of 230,000 active | AlphaScreen L3MBTL1–H3K9me1 peptide binding | Q9Y468; also: % is scaled to controls: 0 for no effect and ±100 for the full control effect; nearly all actives have a fitted effect of over 60% in size
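AlphaScreen assay: L3MBTL1 (50 nM final) was preincubated 30 min at room temperature with biotinylated H3(1-15)K9me1 peptide (75 nM final), then 30 min with library compounds; streptavidin donor and nickel chelate acceptor beads (10 ug/mL final) added, 30 min dark.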
BAZ2B block: inhibitors of human BAZ2B bromodomain; Q9UIF8; AlphaScreen BAZ2B-H3K14Ac peptide displacement; Potency, µM (doses to about 114 µM), inactives show at the highest dose activity change, negative = inhibition, actives largely listed as inhibitors; 4.4% of 360,000 active; AID 504333; also: % is scaled to controls: 0 for no effect and ±100 for the full control effect; nearly all actives have a fitted effect of over 60% in size
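BAZ2B (50 nM) with biotin-H3(5-23)K14Ac peptide (50 nM) in PBS pH 7.4, 0.01% Tween-20, preformed 30 min, then compound 30 min at room temperature; top concentration 110uM. AlphaScreen streptavidin donor/nickel chelate acceptor beads (10 ug/mL final), 20 min dark, signal read.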
JMJD2A Tudor inh: inhibitors of human JMJD2A Tudor domain; Potency, µM (series often up to 114 µM), for the others: top-dose activity change, negative = inhibition, hits mostly inhibitors; O75164; AlphaScreen JMJD2A-Tudor / H3K4me3 peptide binding; 4.4% of 390,000 active; also: % is scaled to controls: 0 for no effect and ±100 for the full control effect; nearly all actives have a fitted effect of over 50% in size
Target sequence (O75164 whole entry, looked up, the tested form may be a part): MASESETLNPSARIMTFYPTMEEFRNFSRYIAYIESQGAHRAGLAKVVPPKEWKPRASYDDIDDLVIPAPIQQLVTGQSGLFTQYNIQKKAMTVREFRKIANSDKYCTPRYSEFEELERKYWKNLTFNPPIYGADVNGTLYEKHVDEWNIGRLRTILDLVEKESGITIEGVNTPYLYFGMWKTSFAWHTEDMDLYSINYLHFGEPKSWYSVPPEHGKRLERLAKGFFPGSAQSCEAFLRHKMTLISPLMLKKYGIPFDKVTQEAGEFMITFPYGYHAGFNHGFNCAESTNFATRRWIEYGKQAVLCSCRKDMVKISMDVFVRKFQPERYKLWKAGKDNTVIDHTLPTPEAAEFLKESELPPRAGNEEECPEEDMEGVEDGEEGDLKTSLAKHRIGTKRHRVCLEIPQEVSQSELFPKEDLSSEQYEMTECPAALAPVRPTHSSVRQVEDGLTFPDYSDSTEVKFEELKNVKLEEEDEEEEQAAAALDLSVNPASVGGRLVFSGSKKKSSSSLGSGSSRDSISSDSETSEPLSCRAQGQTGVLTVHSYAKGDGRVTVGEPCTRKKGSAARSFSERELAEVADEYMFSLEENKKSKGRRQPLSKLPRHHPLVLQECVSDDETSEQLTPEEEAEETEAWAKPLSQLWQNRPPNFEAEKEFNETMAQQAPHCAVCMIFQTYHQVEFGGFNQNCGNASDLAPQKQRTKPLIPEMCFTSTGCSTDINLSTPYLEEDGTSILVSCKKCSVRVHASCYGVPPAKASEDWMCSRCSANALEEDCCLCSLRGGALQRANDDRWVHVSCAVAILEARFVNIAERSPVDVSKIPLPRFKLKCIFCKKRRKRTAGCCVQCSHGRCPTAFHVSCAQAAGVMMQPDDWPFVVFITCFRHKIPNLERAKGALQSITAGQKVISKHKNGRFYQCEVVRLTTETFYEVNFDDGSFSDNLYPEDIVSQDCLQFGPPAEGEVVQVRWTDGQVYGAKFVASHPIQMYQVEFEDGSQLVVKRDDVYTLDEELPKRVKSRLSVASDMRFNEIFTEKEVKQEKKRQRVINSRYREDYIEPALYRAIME
HP1b binding inh: HP1-beta chromodomain-methylated histone interaction inhibition | P83916 | AlphaScreen HP1-beta / biotin-H3K9me3 peptide binding | Potency, µM (series often up to 114 µM), for the others: top-dose activity change, negative = inhibition, actives largely listed as inhibitors | 0.56% of 390,000 active; also: nearly all actives have a fitted effect of over 70% in size
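AlphaScreen: HP1-beta (50 nM) preformed 30 min with biotin-H3(1-18)K9me3 peptide (50 nM) in PBS pH 7.4, 0.01% Tween-20. Compound added for 30 min at RT, then streptavidin donor/nickel chelate acceptor beads (10 ug/mL) for 30 min.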
G9a block: inhibitors of human histone lysine methyltransferase G9a | 8.8% of 350,000 active | Potency, µM (titrated, usually from 102 µM), for inactives: at the top dose activity, negative = inhibition, hits mostly inhibitors | G9a H3K9 monomethylation, AlphaScreen, 2 h | AID 504332; also: % is scaled to controls: 0 for no effect and ±100 for the full control effect; nearly all actives have a fitted effect of over 75% in size
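G9a (20 nM) preincubated 15 min RT with compounds, then 500 nM biotinylated H3K9 peptide and 20 uM SAM added; 2 h RT reaction. Monomethyl-H3K9 product detected by AlphaScreen with anti-H3K9me1 antibody, streptavidin donor and anti-rabbit IgG acceptor beads.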
* hit, by the source's call; ? = inconclusive; nt = no result given; ! = not active in a repeat; [ ] = another dose, or the depositor's remark. Only some compounds are listed: those with a hit (about 12% of all), similar ones and a draw of the others. Calls follow the shape of the dose curve; as a rule, active = well fitted curve in the direction sought with a large enough effect; inconclusive = small, poorly fitted or top-dose-only effect, or another doubt; inactive = no such curve, though single readings can be large; an effect the other way counts as inactive or inconclusive. Potency is read from the fitted curve at half-maximal effect.

SMILES | Sfp PPTase inh | L3MBTL1 block | BAZ2B block | JMJD2A Tudor inh | HP1b binding inh | G9a block
COc1ccc(C2CC(c3c(O)n(CCc4ccccc4)c(=O)[nH]c3=O)=NN2)cc1OC (stereo not drawn) | 34% | -15% | 22µM* | -29% | 38% | 56µM*
COc1ccccc1OCC(=O)N1CCCC(N2CCN(c3ccc(F)cc3)CC2)C1 (stereo not drawn) | 14% | nt | -17% | -10% | 9% | -12%
O=C(CCCN1CCC2(CC1)C(=O)N(Cc1cccc(F)c1)CN2c1ccccc1)c1ccc(F)cc1 | 71µM* | nt | nt | nt | nt | ?
Cc1cccc(C2=NCC(=O)N(CC(=O)NCc3ccco3)c3sc4c(c32)CCCC4)c1 | 22µM* | -6% | 45µM* | 50µM* | -22% | ?
O=C(Cn1c2c(c(-c3ccccc3Cl)cc1=O)CCC2)N1CCC2(CC1)OCCO2 | 22µM* | -5% | -1% | -17% | 10% | -33%[59 µM]
NC(CCCP(=O)(O)O)C(=O)O (stereo not drawn) | nt | nt | nt | nt | nt | 0%[59 µM]
CC(C)(c1ccc(OCC2CO2)cc1)c1ccc(OCC2CO2)cc1 (stereo not drawn) | 6% | nt | nt | nt | nt | 139%[59 µM]
O=C1NC(=O)C(=Cc2cc(Cl)ccc2OCc2ccc(C(=O)O)cc2)C(=O)N1 | 50µM* | nt | 3% | -12% | 11% | 32µM*
Cc1ccc(N2C(=O)NC(=O)/C(=C/C=C/c3ccco3)C2=O)cc1 | 50µM* | ? | -26% | -20% | 12% | ?
CC1OC(OC2C(O)CC(OC3C(O)CC(OC4CCC5(C)C(CCC6C5CCC5(C)C(C7=CC(=O)OC7)CCC65O)C4)OC3C)OC2C)CC(O)C1O (stereo not drawn) | 24% | nt | nt | nt | nt | 13%[59 µM]
CCCc1nnc(NC(=O)CCC(=O)N2CCN(CCOC(c3ccccc3)c3ccccc3)CC2)s1 | 7% | -12% | -37% | -29% | 1% | -21%
OC(CNC1CCCCCCC1)c1ccccc1 (stereo not drawn) | -11% | -2% | ? | nt | nt | 14µM*
c1ccc(C(c2ccccc2)N2CCN(c3ccc4ccccc4n3)CC2)cc1 | 2% | 6% | -5% | 35% | 106% | 9%
Cc1cccc(-n2c(CC3C(=O)Nc4ccc(C)cc43)nc3ccccc3c2=O)c1 (stereo not drawn) | nt | nt | -31% | -31% | 11% | ?
CC(C)N1CCN(Cc2cccc([N+](=O)[O-])c2)CC1 | 79µM* | nt | 50µM* | 0.89µM* | ? | 3.5µM*
Clc1ccccc1CN1CCN(c2ccccc2Cl)CC1 | -18% | nt | 35µM* | 5.6µM* | ? | 13µM*
Cc1ccc2c(c1)CC1(CN2C)C(=O)NC(=O)N(C(C)C)C1=O (stereo not drawn) | 1% | -9% | 6% | 6%[57.1 µM] | -6% | 32µM*
CCn1ccnc1CN1CCCC(C(=O)c2cc(F)ccc2OC)C1 (stereo not drawn) | ? | -2% | -39% | -21% | -11% | 7.1µM*
CC(C)NC(=O)N1CCCC2(CCN(C(=O)Oc3ccccc3)CC2)C1 | -1% | nt | nt | nt | nt | 35%[12.7 µM]
NP(=O)(OCCCc1ccccc1)Oc1ccc(Cl)cc1 (stereo not drawn) | 16% | 14µM* | -5% | -3% | 24% | 13%
Cn1cccc1/C=C1\C(=O)NC(=O)N(Cc2ccco2)C1=O | -20% | nt | 56µM* | 56µM* | 45µM* | ?
O=C1Nc2ccccc2/C1=C/c1cnc[nH]1 | 14% | -3% | ? | -18% | 17% | 44%[59 µM]
CC(=O)OC1C[C@@]2(C)C(c3ccoc3)C[C@H]3O[C@@]32[C@@]2(C)C(=O)C(O)=C3C(C)(C)C(=O)C=C[C@]3(C)C12 (stereo partly drawn) | -3% | nt | nt | nt | nt | -42%[2.33 µM]
Cc1cc(C)n(C(=O)c2ccc([N+](=O)[O-])cc2[N+](=O)[O-])n1 | 15% | -2% | ? | -17% | 12% | -5%[59 µM]
COc1ccc(CCNCc2ccncc2)cc1 | -2% | nt | 56µM* | 1.3µM* | ? | ?
SMILES | Sfp PPTase inh | L3MBTL1 block | BAZ2B block | JMJD2A Tudor inh | HP1b binding inh | G9a block
CCS(=O)CCSP(=O)(OC)OC (stereo not drawn) | -2% | nt | nt | nt | nt | nt
Cc1ccccc1-n1c(CNc2ccccc2)nc2ccccc2c1=O | nt | nt | nt | -29% | 33% | nt
CCOC(C(=O)OCCC[N+](C)(CC)CC)(c1ccccc1)c1ccccc1 | 24% | nt | -20% | -4% | 15% | -4%[59 µM]
O=C1NC(=O)N(Cc2ccccc2)C(=O)/C1=C\c1ccco1 | -29% | ? | 40µM* | ? | ? | 35µM*
CC[C@H](C)[C@H](NC(=O)[C@@H](N)Cc1ccc(O)cc1)C(=O)NCC(=O)N[C@@H](CO)C(=O)N[C@@H](CCCN=C(N)N)C(N)=O | -3% | nt | nt | nt | nt | nt
CCCN1C[C@H](C)N([C@H](c2ccc(C(=O)N(CC)CC)cc2)c2cccc(OC)c2)C[C@H]1C | 13% | nt | nt | nt | nt | 7%[59 µM]
CCN1C(=NCCCOC(C)C)N[C@@H](c2ccccc2)[C@H](C(=O)OC)[C@H]1C | 9% | 4% | 8% | ? | 4% | 14%[12.7 µM]
FC(F)(F)c1ccccc1CN1CCN(Cc2ccccc2)CC1 | ? | nt | 50µM* | 4µM* | ? | 3.2µM*
Cc1ccc2c(c1Cl)NC(C(=O)O)C1CC(Sc3ccccc3[N+](=O)[O-])C(Cl)C21 (stereo not drawn) | ? | nt | 14µM* | 56µM* | ? | nt
CCOc1ccc(C2CC(c3c(O)n(C)c(=O)n(C)c3=O)=NN2)cc1 (stereo not drawn) | -7% | -13% | ? | -12% | 47% | ?
CC([C@H](O)c1ccccc1)N(C)C (stereo partly drawn) | 18% | nt | nt | nt | nt | ?
O=C(Nc1ccccc1-c1ccc(Cl)cc1)c1cccnc1Cl | 14% | nt | nt | nt | nt | nt
Cc1cccc(C(=O)Nc2ccc3c(c2)CC2(C(=O)N(C)C(=O)N(C)C2=O)C2CCCN32)c1 (stereo not drawn) | -23% | nt | -16% | -21% | 39% | 28µM*
COc1ccc(C(=O)CN2CCOCC2)cc1F | 9% | 12% | -12% | -31% | 34% | 28µM*
O=C1NC(=O)C(Sc2ccccc2[N+](=O)[O-])C(=O)N1 | 20µM* | nt | 50µM* | 28µM* | ? | 2.8µM*
COc1ccc2c(c1)/C(=C/c1cnc[nH]1)C(=O)N2 | 2% | nt | 50µM* | -30% | 9% | 30%[59 µM]
Clc1ccc(C(Cn2ccnc2)OCc2csc3c(Cl)cccc23)c(Cl)c1 (stereo not drawn) | nt | ? | 10µM* | 28µM* | 7% | 13µM*
CCCCC/C=C\C/C=C\C/C=C\C/C=C\CCCC(=O)NCCO | 45µM*! | nt | nt | nt | nt | 34%[59 µM]

Screens from PubChem BioAssay.
